# High-throughput results from PubChem BioAssay.
# Cruzain inh Det: inhibitors of Trypanosoma cruzi cruzain with detergent; P25779; purified cruzain, Z-FR-AMC fluorescence, 0.01% Triton; Potency, µM, without a hit: max response, negative = inhibition, most hits filed as inhibitors; hit rate 0.43% among 200,000;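 also: plate controls were neutral wells for no effect and buffer without enzyme for full effect; nearly all actives have a fitted effect of over 40% in size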
# Target sequence (P25779 123-467 limits assumed): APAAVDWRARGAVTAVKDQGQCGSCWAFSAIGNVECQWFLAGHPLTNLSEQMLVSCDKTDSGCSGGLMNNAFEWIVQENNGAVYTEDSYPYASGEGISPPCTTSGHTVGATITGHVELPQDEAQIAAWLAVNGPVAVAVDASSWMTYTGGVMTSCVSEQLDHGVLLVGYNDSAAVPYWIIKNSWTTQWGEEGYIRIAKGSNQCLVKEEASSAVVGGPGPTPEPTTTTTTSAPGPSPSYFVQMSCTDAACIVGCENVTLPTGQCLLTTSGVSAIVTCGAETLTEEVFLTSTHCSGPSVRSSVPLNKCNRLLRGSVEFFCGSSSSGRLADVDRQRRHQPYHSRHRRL
#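 Cysteine protease activity tested under reducing, mildly acidic conditions (100 mM sodium acetate pH 5.5, 5 mM DTT) plus 0.01% Triton X-100. Cruzain 1.5 nM; substrate Z-FR-AMC 2 uM; 15 min compound preincubation at room temperature.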
# Cruzain noTriton: inhibitors of Trypanosoma cruzi cruzain without detergent. P25779. purified cruzain, Z-FR-AMC fluorescence, no detergent. Potency, µM, inactives show max response, negative = inhibition, actives largely listed as inhibitors. hit rate 2.3% among 200,000. AID 1476;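 also: plate controls were enzyme without inhibitor for no effect and buffer without enzyme for full effect; nearly all actives have a fitted effect of over 40% in size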
#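 Detergent-free condition (0.00005% Triton X-100) in acetate buffer pH 5.5 with DTT. 1.5 nM enzyme and compound were pre-mixed 15 min, then 2 uM Z-FR-AMC substrate added; reaction progress from fluorescence change between first and third reads (60 s).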
# An asterisk follows results filed as active; ? = inconclusive; ! = not active in a repeat. Hits are enriched below; roughly 2.4% of the tested compounds scored in any of these assays. Calls follow the shape of the dose curve; as a rule, active = well fitted curve in the direction sought with a large enough effect; inconclusive = small, poorly fitted or top-dose-only effect, or another doubt; inactive = no such curve, though single readings can be large; an effect the other way counts as inactive or inconclusive. Potency is read from the fitted curve at half-maximal effect.
SMILES,Cruzain inh Det,Cruzain noTriton
Oc1ccc(Nc2nc(-c3ccc(Cl)cc3)nc3ccccc23)cc1,-8%,?
O=C1OCCN1C(=O)[C@H]1[C@H](c2ccc([N+](=O)[O-])cc2)C(c2ccc(F)cc2)=NN1c1ccccc1,4%,?
COc1ccc(Nc2nccc(OC)c2C#N)cc1,5%,6%
Cc1cc(OCc2ccc([N+](=O)[O-])cc2)c2c3c(c(=O)oc2c1)CCCC3,-1%,13µM*
O=S(=O)(c1ccccc1)c1nc(-c2ccco2)oc1NCCN1CCOCC1,-4%,-1%
CO[C@H]1C[C@@H](O[C@@H]2[C@H](C)[C@H](O[C@@H]3O[C@@H](C)C[C@@H](N(C)C)[C@@H]3O)[C@H](C)C[C@]3(CO3)C(=O)[C@H](C)[C@H](O)[C@H](C)[C@H](C)OC(=O)[C@@H]2C)O[C@@H](C)[C@H]1O,-3%,3%
Cc1cc(C)c2nc(NNC(=O)c3ccc(S(=O)(=O)N4CCc5ccccc5C4)cc3)sc2c1,3%,6.3µM*
Cc1c(-c2nc(N)nc(C3CC3)c2C)nc(N)nc1C1CC1,1%,4%
COc1ccccc1NC(=O)Cn1c(=O)n(CCC(=O)NCC2CCCO2)c(=O)c2cc(OC)c(OC)cc21 (stereo not given),2%,-11%
CN(C)CCCSc1nc2ccccc2[nH]1,2%,2%
COc1ccc(C2NCCc3c2[nH]c2ccccc32)cc1CSc1nc2ccccc2s1 (stereo not given),-10%,25µM*
Cc1noc(C)c1C(=O)N1CCC2(CC1)CCN(c1ccccn1)CC2,1%,0%
C=CCOC(=O)/C(=C/c1ccco1)NC(=O)/C=C/c1ccccc1,28µM*,-28%
CC1=C(C(N)=O)C(c2ccc(C)cc2)n2nc(SCc3ccccc3F)nc2N1 (stereo not given),-2%,3%
Cc1cc2nc(-c3ccc(SCC(=O)Nc4ccc(S(=O)(=O)N5CCCC5)cc4)nc3)[nH]c2cc1C,-12%,?
CCc1ccccc1NC(=O)Nc1c[nH]c(=O)[nH]c1=O,2%,4%
OC[C@@H]1[C@@H](c2ccc(Cl)cc2)C(c2cccc(Cl)c2)=NN1c1ccccc1,2%,25µM*
Cc1ccc(NC(=O)NCc2ccc3c(c2)CCN3C(=O)c2ccccc2)c(Cl)c1,-4%,-23%
O=C1OCCN1C(=O)[C@H]1[C@H](c2ccc(Cl)cc2)C(c2cccc(Cl)c2)=NN1c1ccccc1,-14%,18µM*
CCS(=O)(=O)N1CCc2cc(C(=O)NCCc3ccc(OC)c(OC)c3)ccc21,-3%,2%
CCc1ccc(CN2CCc3nc(N4CCN(c5ccccc5F)CC4)ncc3C2)cc1,0%,3%
CCCc1nnc(NC(=O)C(CC)Sc2nnc3c4ccccc4n(C)c3n2)s1 (stereo not given),-2%,-3%
Cc1ccc(NC2=C(C(=O)c3ccccc3)N(C)S(=O)(=O)c3ccccc32)cc1,-5%,20µM*
Cc1cc(C(=O)CSc2nnc(-c3ccco3)o2)c(C)n1-c1ccc2c(c1)OCCO2,-4%,10µM*
Clc1ccc(-c2nnc3sc(-c4ccc(Br)o4)nn23)c(Cl)c1,-1%,20µM*
SMILES,Cruzain inh Det,Cruzain noTriton
COc1ccc(/C=N/Nc2nnc(-c3ncc[nH]3)c3ccccc23)cc1,-6%,2%
CCOC(=O)c1c(NC(=O)C2c3ccccc3Oc3ccccc32)sc(C(C)=O)c1C,-1%,?
COc1ccc(Nc2oc(/C=C/c3ccc(OC)c(OC)c3)nc2C#N)cc1,-4%,16%
C=CCN(CC=C)S(=O)(=O)c1ccc(NC(=S)NC(=O)/C=C/c2ccc(C)cc2)cc1,-1%,25µM*
CNC(=S)N/N=C/c1cn(Cc2ccc(F)cc2)c2ccccc12,-13%,?
COc1cccc(CN(C(=O)c2oc3ccccc3c2C)C2CCS(=O)(=O)C2)c1 (stereo not given),-7%,7%
C=C(C)C(=O)OC,3%,3%
CCCCC(=O)Nc1ccccc1C(=O)OCc1cc(=O)n2nc(C3CCCCC3)sc2n1,-5%,-3%
CC(C)NC(=O)COC(=O)CNC(=O)c1cc(Cl)cc([N+](=O)[O-])c1,7.9µM*,7.9µM*
C=Cc1ccc(Cn2c(C(=O)O)c(CNCc3ccc(F)cc3)c3ccc(C)cc32)cc1,-13%,?
O=C(NCCN1C(=O)S/C(=C\c2ccc(Cl)cc2)C1=O)c1ccc(F)c(S(=O)(=O)N2CCOCC2)c1,-12%,?
Cn1cccc1C(=O)N1CCC2(CCCN(c3ncccn3)C2)CC1,0%,0%
Cc1ccc(-c2nnn(CC(=O)N(c3ccccc3)C(C(=O)NC3CCCC3)c3ccco3)n2)o1 (stereo not given),1%,10µM*
CC(=O)Nc1ccc(NC(=O)Cn2c(-c3ccc(F)cc3)cnc2SCC(=O)Nc2c(C)cccc2C)cc1,1%,20µM*
Cc1nnc(SCc2nc3ccccc3[nH]2)s1,-2%,-1%
O=C(CSc1nc2ccccc2o1)Nc1nncs1,3%,3%
CCOC(=O)c1cc(S(=O)(=O)NCc2ccc(OC)cc2)[nH]n1,0%,-8%
O=C(CSc1nc(Nc2ccccc2)c2ccccc2n1)c1ccc(Cl)cc1,-3%,?
N#Cc1ccc(-c2csc(NNC(=O)c3ccccc3)n2)cc1,1%,?
Oc1oc(-c2ccccc2)nc1C=Nc1ccccc1,-10%,-10%
N#CCC(=N)N1CCN(c2ccc(Cl)cc2)CC1,-1%,13µM*
COc1cccc(-n2cc(C(=O)NCCc3cccc(C)c3)c3ccccc3c2=O)c1,-4%,14%
CC(C)(C)c1ccc(C(=O)NCCc2csc3nc(-c4ccccc4F)nn23)cc1,-8%,26%
Cc1ccc(N=Cc2c(O)n(-c3ccc4c(c3)OCO4)c(=O)c3ccccc23)cc1,-3%,3.2µM*
CN1C(=O)C2(c3ccccc31)N(c1ccc(Br)cc1)C(=O)CS2(=O)=O (stereo not given),-1%,10µM*
SMILES,Cruzain inh Det,Cruzain noTriton
CN(Cc1ccccc1)S(=O)(=O)c1cc(Br)cc2c1N(C(=O)C1CC1)CC2,-4%,-11%
O=C(CNC(=O)c1ccccc1F)OC(C(=O)Nc1cc(C(F)(F)F)ccc1Cl)c1ccccc1 (stereo not given),5µM*,7.9µM*
O=C(CN1CCN(Cc2ccc(F)cc2Cl)S1(=O)=O)Nc1ccc(F)cc1,-6%,7%
CN(Cc1ccccc1)S(=O)(=O)c1ccc(OCC(=O)Nc2cccc([N+](=O)[O-])c2)cc1,-3%,-21%
CCc1ccc(NC(=O)CN2C(=O)CCSc3ccccc32)cc1,0%,-8%
CCOc1nc(NC2CCCCC2)nc(NC(C)(C)C)n1,-10%,-9%
COc1ccc(-c2csc(N3C(=O)C4C5c6ccccc6C(c6ccccc65)C4C3=O)n2)cc1 (stereo not given),0%,16µM*
Cc1nn(-c2ccccc2)c(C)c1/C=N/Nc1nc2ccccc2[nH]1,?,25µM*
Cc1ccccc1OCCCCn1c(-c2ccc(Cl)cc2)nc2ccccc2c1=O,-2%,-3%
CCOC(=O)c1c(-c2ccccc2)oc2ccc(NS(=O)(=O)c3cc(C)c(C)cc3C)cc12,-3%,7.9µM*
O=C(/C=C/c1ccc(Cl)c([N+](=O)[O-])c1)Nc1ccc(N2CCCC2)cc1,-27%,16µM*
Cc1cc(N=Cc2c(O)n(-c3ccc4c(c3)OCO4)c(=O)c3ccccc23)ccn1,-9%,-24%
Cc1ccnc(NC(=S)NC(=O)/C=C/c2ccccc2)c1,-4%,?
CCOC(=O)c1c(C)[nH]c(C(=O)COC(=O)[C@H](C)NC(=O)c2ccccc2Cl)c1C,-27%,-1%
